EWS-Fli inh: EWS/Fli transcriptional activity inhibition. A673 NR0B1-luciferase reporter, viability-normalised. inhibition, % at 12.6 µM. 350,000 compounds, 0.67% hits. AID 651661;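 active = mean inhibition of at least 50% after viability correction, with every replicate also passing that limit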;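 also: firefly luciferase signal divided by Alamar Blue viability fluorescence both relative to DMSO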
LGR2 antag: blocks bursicon-induced cAMP signaling via Drosophila LGR2; 380,000 compounds, 0.35% hits; inhibition, % at 9.99 µM; HEK293 LGR2, CRE-luciferase, bursicon-stimulated, 4 h;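 active = drop in luminescence signal, shown as inhibition above about 50% in the replicate tests, limit read from the data, passing the limit was not always enough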;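 also: agonist challenge used bursicon conditioned medium at about half maximal strength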
TROY NFkB inh: inhibitors of TROY-dependent NF-kB signaling; Q293 LMP1-TROYcd NF-kB luciferase reporter, 4 h; 360,000 compounds, 0.98% hits; inhibition, % at 10 µM;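 active = compounds whose plate-normalised and pattern-corrected inhibition of the luciferase reporter signal at the single screening dose is 50% or more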
PAX8 inh HTS: inhibitors of PAX8 transcriptional activity in RMG-I cells. AID 652154. 360,000 compounds, 1.2% hits. RMG-I TPO-luciferase reporter, SteadyGlo, 24 h. inhibition, % at 12.6 µM;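 active = mean replicate inhibition at least 60% with every replicate also reaching 60%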;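 also: luciferase light reporting Pax8 driven TPO promoter activity; plate controls were median of neutral control wells for no effect and mitoxantrone controls for full effect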
TWEAK-Fn14 inh: TWEAK-Fn14 signaling inhibition; TWEAK-stimulated Fn14 reporter cells, luciferase luminescence, 8 h; inhibition, % at 10 µM; 360,000 compounds, 2% hits; in the data active = inhibition above about 50%
* marks the source's active call; other numbers are inactive results. This is a sample that favours compounds with a hit; in the whole collection about 2.8% have one here.

How did COc1ccc(S(=O)(=O)N(C)C[C@@H]2Oc3ccc(NS(C)(=O)=O)cc3CC(=O)N([C@@H](C)CO)C[C@H]2C)cc1 do in these assays?
EWS-Fli inh: 0; LGR2 antag: 17; PAX8 inh HTS: -11

What do the screens show for `COCC(=O)N1C[C@@H]2[C@H](c3ccccc31)[C@H](CO)N2C(=O)NC(C)C`?
EWS-Fli inh: 9; LGR2 antag: -12; PAX8 inh HTS: 7

How did C[C@@H]1CCCCO[C@@H](CN(C)Cc2ccc(Cl)c(Cl)c2)[C@@H](C)CN([C@H](C)CO)C(=O)c2cc(NC(=O)NC3CCCCC3)ccc2O1 do in these assays?
EWS-Fli inh: 1; LGR2 antag: -12; PAX8 inh HTS: -5

Results for COc1ccc(CNC[C@@H](CCCCN(C)Cc2ccc(OC)cc2)N2C[C@H](c3ccccc3)N(CCc3ccc(Cl)c(Cl)c3)C(=O)C2=O)cc1 ?
TROY NFkB inh: 34; TWEAK-Fn14 inh: 97*

What do the screens show for `C[C@@H]1CN([C@@H](C)CO)C(=O)c2cc(NS(C)(=O)=O)ccc2O[C@@H](C)CCCCO[C@H]1CN(C)C(=O)c1ccncc1`?
EWS-Fli inh: -6; LGR2 antag: -12

Results for CCOC(=O)c1cccc(NC(=O)c2ccc(N(C)C)cc2)c1 ?
EWS-Fli inh: 76*; LGR2 antag: -15; TROY NFkB inh: -83; PAX8 inh HTS: -59; TWEAK-Fn14 inh: -21

What do the screens show for `Cc1ccc(-n2nc(C(=O)NN)c(C)c(C#N)c2=O)cc1Cl`?
EWS-Fli inh: 36; LGR2 antag: 3; TROY NFkB inh: 46; PAX8 inh HTS: 12; TWEAK-Fn14 inh: 71*

Results for CCOC(=O)c1cc([N+](=O)[O-])c([N+](=O)[O-])cc1NC(C)=O ?
EWS-Fli inh: 62*; LGR2 antag: -3; TROY NFkB inh: 6; PAX8 inh HTS: 23; TWEAK-Fn14 inh: 49

Results for CCOC(=O)CSc1nc2ccc(NC(=O)CSc3nnnn3Cc3ccccc3)cc2s1 ?
TROY NFkB inh: 9; PAX8 inh HTS: 29; TWEAK-Fn14 inh: 9

Results for C[C@@H]1CN([C@H](C)CO)C(=O)c2cc(NS(=O)(=O)c3cccs3)ccc2O[C@@H](C)CCCCO[C@@H]1CN(C)CC1CCCCC1 ?
EWS-Fli inh: 5; LGR2 antag: -4; PAX8 inh HTS: 7

What do the screens show for `COc1ccccc1N/C=C/c1onc(C)c1[N+](=O)[O-]`?
LGR2 antag: 73*; TROY NFkB inh: 72*; PAX8 inh HTS: -4; TWEAK-Fn14 inh: 78*

What do the screens show for `C[C@@H]1CN([C@@H](C)CO)C(=O)c2ccccc2-c2ccccc2CO[C@@H]1CN(C)Cc1ccc2c(c1)OCCN2C`?
EWS-Fli inh: 14; LGR2 antag: 8; PAX8 inh HTS: 90*

What do the screens show for `O=C(Nc1cccc(Cl)c1)Nc1cccc(C(=O)O)c1`?
EWS-Fli inh: 55*; LGR2 antag: inconclusive; TROY NFkB inh: -51; PAX8 inh HTS: 14; TWEAK-Fn14 inh: -3

What do the screens show for `COc1cccc(C#Cc2ccc([C@@H]3[C@@H](CO)N(C(=O)C4CCCC4)[C@H]3C#N)cc2)c1`?
EWS-Fli inh: 32; LGR2 antag: 16

How did NC(=O)[C@H]1CC2(CC(c3cccc(NC(=O)COc4ccc(Cl)cc4)c3)=NO2)CN1C(=O)Cc1ccc([N+](=O)[O-])cc1 (stereo partly specified) do in these assays?
EWS-Fli inh: 13; LGR2 antag: 25; TROY NFkB inh: 29; PAX8 inh HTS: 76*; TWEAK-Fn14 inh: 65*

What do the screens show for `COc1ccc2c(c1OC)C(=O)OC2`?
EWS-Fli inh: -4; TROY NFkB inh: -5; TWEAK-Fn14 inh: -4

What do the screens show for `COc1cccc(N2CCN(C(=O)c3ccc(CS(=O)c4ccccc4C)o3)CC2)c1` (stereo unspecified)?
EWS-Fli inh: 58*; LGR2 antag: -2; TROY NFkB inh: 6; PAX8 inh HTS: inconclusive; TWEAK-Fn14 inh: -4

What do the screens show for `Clc1ccccc1/C=C/c1nc(-c2ccccn2)no1`?
EWS-Fli inh: 67*; LGR2 antag: 98*; TROY NFkB inh: 77*; PAX8 inh HTS: 45; TWEAK-Fn14 inh: 102*

Results for CCOC(=O)c1c(C)[nH]c(C)c1C(=O)CSc1nc2ccccc2n1CC ?
EWS-Fli inh: -29; LGR2 antag: 8; TROY NFkB inh: 9; PAX8 inh HTS: 2; TWEAK-Fn14 inh: 2

Results for Cc1c(C(=O)NN)nn(-c2ccc(Cl)cc2)c(=O)c1C#N ?
EWS-Fli inh: 25; LGR2 antag: 15; TROY NFkB inh: 55*; PAX8 inh HTS: -2; TWEAK-Fn14 inh: 65*

Results for N#C[C@@H]1[C@H](c2ccc(C#Cc3ccccc3F)cc2)[C@@H](CO)N1C(=O)C1CCC1 ?
EWS-Fli inh: 38; LGR2 antag: inconclusive; PAX8 inh HTS: 32

What do the screens show for `Cc1ccc(-c2nc(N)sc2-c2ccc(C)cc2)cc1`?
EWS-Fli inh: 14; LGR2 antag: -12; TROY NFkB inh: 33; PAX8 inh HTS: -8; TWEAK-Fn14 inh: 21

Results for CCCCCn1c(NC(=O)c2ccco2)c(S(=O)(=O)c2ccc(C)cc2)c2nc3ccccc3nc21 ?
TROY NFkB inh: 65*; TWEAK-Fn14 inh: 67*

How did CC(=O)C(C(c1ccccc1)c1c[nH]c2ccccc12)[N+](=O)[O-] (stereo unspecified) do in these assays?
EWS-Fli inh: 51*; LGR2 antag: 6; TROY NFkB inh: 16; PAX8 inh HTS: 22; TWEAK-Fn14 inh: -14

What do the screens show for `COc1cc(SC)ccc1C(=O)Nc1nccs1`?
EWS-Fli inh: 39; LGR2 antag: 36; TROY NFkB inh: 31; PAX8 inh HTS: -32; TWEAK-Fn14 inh: 63*

What do the screens show for `C[C@H](CO)N1C[C@H](C)[C@H](CN(C)S(=O)(=O)c2ccc(Cl)cc2)Oc2ccc(NS(=O)(=O)c3ccc(Cl)cc3)cc2CC1=O`?
EWS-Fli inh: -6; LGR2 antag: 5; PAX8 inh HTS: 8

What do the screens show for `c1ccc(-c2cnc(-c3ccccc3)nn2)cc1`?
EWS-Fli inh: 46; LGR2 antag: 74*; TROY NFkB inh: 0; PAX8 inh HTS: -27; TWEAK-Fn14 inh: 46

How did O=C(O)c1cc(NC(=O)c2ccc(Cl)c([N+](=O)[O-])c2)cc(C(=O)O)c1 do in these assays?
EWS-Fli inh: -3; LGR2 antag: -9; TROY NFkB inh: 5; PAX8 inh HTS: 8; TWEAK-Fn14 inh: -12

Results for CC(C)NC(=O)N(C)C[C@@H]1Oc2ncc(-c3ccccc3F)cc2C(=O)N([C@@H](C)CO)C[C@H]1C ?
EWS-Fli inh: -6; LGR2 antag: -1

How did Cc1cccc(-c2ccc3[nH]c4c(c3c2)CCN2C[C@@H]([C@H](C)OC(=O)Nc3ccccc3C)[C@@H](N(C)C(=O)Nc3ccccc3C)C[C@@H]42)c1 do in these assays?
EWS-Fli inh: 45; LGR2 antag: 10; TROY NFkB inh: 20; PAX8 inh HTS: 0; TWEAK-Fn14 inh: 88*

Screening results (PubChem)
